ELG1 DNA repair = blocks ELG1-dependent DNA repair in HEK293T cells; AID 504467; 330,000 compounds, 2.3% hits; HEK293T ELG1-luciferase reporter, luminescence, 16 h; DNA damage induced by 5-fluorouridine; Potency, µM (top dose mostly 46.1 µM), without a hit: at the top dose activity change, negative = inhibition, usual class: inhibitors; note: potency is the fitted concentration of half-maximal effect; nearly all actives have a fitted effect of over 55% in size
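Cells (2,000 per well) received 5-fluorouridine plus test compound or DMSO and were incubated 16 hr at 37 °C, 5% CO2. Luciferase activity was read by luminescence 30 min after ONE-Glo addition; signal suppression marked inhibition of damage-induced ELG1 function.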
TDP1 cell CPT = growth inhibition of DT40 Tdp1-/-;hTDP1 cells with camptothecin (screen for TDP1 inhibitors); chicken DT40 Tdp1-/-;hTDP1 cells + 20 nM CPT, ATP luminescence, 48 h; AID 686979; Potency, µM (titrated, usually from 46.2 µM), without a hit: at the highest dose activity change, negative = growth inhibition, most hits filed as inhibitors; 420,000 compounds, 12% hits; note: potency is the fitted concentration of half-maximal effect; nearly all actives have a fitted effect of over 55% in size
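Chicken DT40 Tdp1-/- cells stably complemented with human TDP1 were seeded at 400 cells/well in medium containing 20 nM camptothecin, exposed to pin-transferred compounds, and grown at 37 °C for at least 48 hr. Viability was read as ATP luminescence.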
DT40 TDP1 no CPT = qHTS for Inhibitors of human tyrosyl-DNA phosphodiesterase 1 (TDP1): qHTS in cells in absence of CPT | DT40 Tdp1-/- hTDP1 cells, no CPT, ATP luminescence, 48 h | Potency, µM (top dose mostly 46.2 µM), inactives show at the highest dose activity change, negative = growth inhibition, most hits filed as inhibitors | 420,000 compounds, 15% hits; note: potency is the fitted concentration of half-maximal effect; nearly all actives have a fitted effect of over 55% in size
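DT40 Tdp1-/-;hTDP1 cells, no CPT (DMSO vehicle only), 400 cells/well; compounds pin-transferred; ≥48 hr, 37 °C; CellTiter-Glo 30 min RT dark, luminescence read.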
Giardia killer = Giardia lamblia killing. AID 540267. Giardia lamblia trophozoite viability. 340,000 compounds, 0.15% hits. activity change, % at 7.66 µM, hits read low; in the data active = activity change below about -80%; inconclusive = between about -30% and that limit;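 note: parasites exposed to compound for two days anaerobically before the ATP read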
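ATP-content bioluminescence gauges trophozoite survival. Cells (100/well) receive compound and incubate anaerobically for 48 hrs at 37 deg C; detection reagent follows for 15-30 min at room temperature.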
TDP1 block = blocks human tyrosyl-DNA phosphodiesterase 1 | recombinant TDP1, AlphaScreen DNA substrate cleavage | Q9NUW8 | 350,000 compounds, 0.28% hits | AID 485290 | Potency, µM (titrated, usually from 130 µM), inactives show top-dose activity change, negative = inhibition, actives largely listed as inhibitors; note: potency is the fitted concentration of half-maximal effect; nearly all actives have a fitted effect of over 40% in size
Target sequence (Q9NUW8 whole entry, looked up): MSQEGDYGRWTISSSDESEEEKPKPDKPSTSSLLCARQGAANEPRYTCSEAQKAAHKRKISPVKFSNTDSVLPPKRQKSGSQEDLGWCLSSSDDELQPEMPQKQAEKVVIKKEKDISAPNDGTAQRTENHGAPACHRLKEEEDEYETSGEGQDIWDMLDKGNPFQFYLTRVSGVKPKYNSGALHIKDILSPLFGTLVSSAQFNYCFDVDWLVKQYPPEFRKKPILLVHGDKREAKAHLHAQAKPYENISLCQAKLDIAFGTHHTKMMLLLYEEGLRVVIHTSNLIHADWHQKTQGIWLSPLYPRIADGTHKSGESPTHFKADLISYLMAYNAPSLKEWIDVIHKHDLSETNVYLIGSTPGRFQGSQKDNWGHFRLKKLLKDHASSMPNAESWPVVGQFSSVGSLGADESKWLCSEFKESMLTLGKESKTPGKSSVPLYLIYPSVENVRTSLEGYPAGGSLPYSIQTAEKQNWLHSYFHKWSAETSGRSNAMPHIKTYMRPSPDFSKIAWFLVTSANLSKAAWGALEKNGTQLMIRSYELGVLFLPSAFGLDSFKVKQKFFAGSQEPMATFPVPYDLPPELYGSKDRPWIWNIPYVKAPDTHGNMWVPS
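Steps: enzyme plus compound, 15 min RT; add biotin/phosphotyrosine-FITC oligonucleotide (15 nM final), react 5 min; add donor/acceptor beads (10 ug/ml final), 10 min; read AlphaScreen. Tdp1 at 1 nM final.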
IL-1B inflam inh = inflammasome signaling inhibition, IL-1 beta readout | activity change, % at 57.5 µM | THP-1 LPS/ATP IL-1B secretion, AlphaLISA, 16 h; stronger effect = lower value | AID 743279 | 360,000 compounds, 4.7% hits; in the data active = activity change below about -50%; inconclusive = mostly about -30% to -49%
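Secreted IL-1B measured by AlphaLISA bead assay after 16 h compound exposure of THP-1 cells; compounds (final up to 57.5 uM) added 1 h before LPS (250 ng/mL) and ATP (1.25 mM) stimulation; lower signal means less secretion.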
* marks the source's active call; other numbers are inactive results; u = inconclusive; x = not tested or not shown; [ ] = remark or other dose. Only some compounds are listed: those with a hit (about 19% of all), similar ones and a draw of the others. Unless noted, calls come from the whole dose curve; as a rule, active = well fitted curve in the direction sought with a large enough effect; inconclusive = small, poorly fitted or top-dose-only effect, or another doubt; inactive = no such curve, though single readings can be large; an effect the other way counts as inactive or inconclusive. % is set by controls: 0 for no effect and ±100 for the full control effect.

SMILES | ELG1 DNA repair | TDP1 cell CPT | DT40 TDP1 no CPT | Giardia killer | TDP1 block | IL-1B inflam inh
CC1(C(=O)NCc2ccccc2Br)CCN1C(=O)Cc1ccc(-c2ccccc2)cc1 (centres undefined) | x | u | u | x | x | -11.2
O=C(CNC(=O)c1ccc2ccccc2c1)NC1CCCCC1 | u | -12.4% | -21.0% | -5.4 | -0.1% | -15.8
CCCN(CCC)c1ccc(C2N=C(N)Nc3nc4ccccc4n32)cc1 (centres undefined) | x | 23.1µM* | 16.4µM* | x | 6.3% | x
c1ccc2c3c([nH]c2c1)-c1[nH]ncc1CC3 | -17.3% | 16.4µM* | u | -3.3 | 3.2% | -27.6
O=C(Nc1ccccc1Cl)c1cc(C2CCCN(C(=O)CCCc3ccccc3)C2)on1 (centres undefined) | x | -25.9% | u | x | x | -21.0
O=C(CSc1oc(-c2ccc(F)cc2)nc1S(=O)(=O)c1ccccc1)c1ccc(Cl)cc1 | x | 10.3µM* | 9.2µM* | x | 2.9% | x
O=C(NCc1ccco1)C1CCCN1C(=O)Nc1ccc(Cl)cc1 (centres undefined) | -2.6% | u | 16.4µM* | -10.8 | 0.0% | -9.7
CN1CCN(CCNC(=O)Nc2ccccc2C(F)(F)F)CC1 | 15.4% | 6.3% | 2.0% | -1.0 | -4.1% | 10.6
O=C(Nc1cccc(NC(=O)c2ccc([N+](=O)[O-])o2)c1)c1ccco1 | 11.6µM* | 5.8µM* | 5.17µM* | -84.7* | 5.5% | -89.6*
O=C(Nc1ccc(Cl)cc1)C1CCC(CNS(=O)(=O)c2ccc(Br)s2)CC1 (centres undefined) | x | u | u | x | 2.5% | x
O=C(NCCCO)C(=O)c1c(-c2ccccc2)cc2ccccn12 | 5.1% | 0.0% | -4.8% | -0.2 | -3.5% | 4.8
Nc1nnnn1/N=C/c1cc(Br)ccc1O | x | 0.8% | 4.6% | -6.6 | x | 14.9
COc1cc(Br)c(C(C)NC(=O)c2cccc(Br)c2)cc1OC (centres undefined) | -25.1% | 25.9µM* | 23.1µM* | -10.2 | -2.0% | -2.4
COc1cccc(C(=O)NCC2(c3ccccc3)CCCC2)c1OC | -14.7% | 18.4µM* | 9.2µM* | -12.3 | x | 18.0
COc1ccc(NC(=O)c2cc(C3CCCCN3C(=O)c3cc(C(C)(C)C)nn3C)on2)c(C)c1 (centres undefined) | x | u | 20.6µM* | x | x | 52.2
Cc1cccc(-n2ncc(C(=O)N3CCN(c4ccc(C)cc4C)CC3)c2C2CCN(C(=O)OC(C)(C)C)CC2)c1 | x | u | -18.9% | x | 0.0% | x
O=C(N/N=C/c1ccc(-c2ccc(Cl)c(C(=O)O)c2)o1)c1cc2c(ccc3ccccc32)o1 | 5.3% | 23.5% | 21.7% | -23.1 | 1.3% | 2.2
COc1ccc(CCNC(=O)CCCCCn2c(=O)[nH]c3cc(OC)c(OC)cc3c2=O)cc1OC | x | -18.4% | u | x | 2.9% | x
CC(=O)Nc1ccc(NC(=O)CCCc2c[nH]c3ccccc23)cc1 | 4.5% | -10.7% | u | -9.2 | 1.2% | -15.3
COc1cc(NC(=O)c2cc(OC)c(OC)c(OC)c2)c(OC)cc1NC(=O)CN1CCCCC1 | u | u | u | -4.3 | 6.8% | -3.5
Cc1ccc(-n2nc(C)c3nc(CCC(=O)Nc4cccc(F)c4)c(=O)n(C)c32)cc1 | x | -13.8% | -6.0% | x | 6.2% | x
COc1cccc(CN2CCN(c3nc4nonc4nc3N3CCCCC3)CC2=O)c1 | 8.8% | u | u | -3.0 | x | -5.8
COc1ccc(CNC(=O)c2ccc(-c3nc(CSc4ccccc4)c(C)o3)cc2)cc1 | x | -29.9% | -24.1% | x | 5.6% | x
CCOC(=O)c1scc(-c2ccc(C)cc2)c1S(=O)(=O)Nc1cc(OC)ccc1OC | x | 9.2µM* | 3.66µM* | x | 0.6% | x
COCOCCn1cc(CN2CCS(=O)(=O)N(Cc3ccc(-c4ccc(Cl)cc4)cc3)C(C)C2=O)nn1 (centres undefined) | x | 23.1µM* | 20.6µM* | x | x | -14.9
SMILES | ELG1 DNA repair | TDP1 cell CPT | DT40 TDP1 no CPT | Giardia killer | TDP1 block | IL-1B inflam inh
CCCn1c(C(C)Nc2nc(-c3ccc(C)cc3)cs2)nc2cc(Cl)c(Cl)cc21 (centres undefined) | 0.2% | u | -36.5% | 17.5 | x | 35.9
Nc1ccc2c(c1)C(=O)c1ccc(N)cc1-2 | x | 3.1% | -22.3% | 4.8 | x | -76.0*
COc1ccc(C(C#N)=Cc2ccc(NC(C)=O)cc2)cc1 | x | -1.9% | -26.2% | 20.5 | x | -7.2
CC(C)NC(=O)Cn1ncn2c(cc3cc(F)ccc32)c1=O | x | 19.5% | 19.7% | x | 7.8% | x
Cc1ccsc1-c1nc(CSCC(=O)N2CCN(c3ccccc3)CC2)c(C)o1 | u | 14.6µM* | u | -8.2 | -4.9% | -15.5
CCOC(=O)C1=C(C)N(C[C@@H]2CC[C@@H](Cc3ccc4cc(OC)ccc4c3)O2)C(=O)NC1c1ccc(OC)cc1 (some centres undefined) | u | u | u | 1.6 | 0.0%[56.1 µM] | 0.0
CCOC(=O)C1=C(C)N=C2SC(C(=O)OC)=CC(=O)N2C1c1ccc(F)cc1 (centres undefined) | -6.5% | u | u | -2.8 | 9.3% | -60.8*
CCNc1nc(NC(C)C)nc(SCCOC(=O)c2ccccc2)n1 | 2.2% | 14.6µM* | u | 4.5 | -5.3% | 14.3
S=C(NNC(=S)Nc1ccc(Cl)cc1)NNc1ccccc1 | x | 14.6µM* | 16.4µM* | x | x | -23.3
Cc1cccc(NS(=O)(=O)c2cc3c(cc2C)n(C)c(=O)c(=O)n3C)c1 | -0.4% | u | u | u | x | 30.9
O=C(Nc1cccc(C(=O)O)c1)/C(=C\c1ccc2c(c1)OCO2)NC(=O)c1ccccc1Br | x | -11.0% | 0.6% | x | x | -7.5
Cn1c(=O)oc2cc(S(=O)(=O)CCC(=O)N3CCN(c4cccc(Cl)c4)CC3)ccc21 | x | 18.4µM* | 11.6µM* | x | 5.3% | x
Cc1c(Cl)cccc1NC(=S)NNc1ncc(C(F)(F)F)cc1Cl | u | u | u | -9.6 | 7.8% | -69.3*
N=c1n(Cc2ccccc2)c2ccccc2n1CC(O)c1ccccc1 (centres undefined) | u | 10.3µM* | 20.6µM* | -6.3 | 2.9% | u
Cc1ccc(N(C(=O)Cn2nnc(-c3ccc(F)cc3)n2)C(C(=O)NC(C)(C)C)c2ccncc2)cc1 (centres undefined) | -10.6% | -10.2% | -20.9% | -13.8 | 0.0% | -69.1*
COC(=O)c1c(C)oc(C)c1S(=O)(=O)N(Cc1ccccc1)C(C)C | -26.4% | 13µM* | 16.4µM* | -13.4 | -5.1% | 2.4
CCOC(=O)CSC1=N/C(=C\c2ccc(OC)c(OC)c2)C(=O)N1C | -17.1% | 25.9µM* | u | 2.1 | 1.3% | -18.7
